D2 antag: antagonizes the human D2 dopamine receptor; P14416; HEK293 TREx D2 cells, calcium flux, dopamine EC80; inhibition, % at 10 µM; 2% of 340,000 active; in the data active = inhibition above about 30%; inactive = below that, where a call was filed
Target sequence (P14416 whole entry, looked up): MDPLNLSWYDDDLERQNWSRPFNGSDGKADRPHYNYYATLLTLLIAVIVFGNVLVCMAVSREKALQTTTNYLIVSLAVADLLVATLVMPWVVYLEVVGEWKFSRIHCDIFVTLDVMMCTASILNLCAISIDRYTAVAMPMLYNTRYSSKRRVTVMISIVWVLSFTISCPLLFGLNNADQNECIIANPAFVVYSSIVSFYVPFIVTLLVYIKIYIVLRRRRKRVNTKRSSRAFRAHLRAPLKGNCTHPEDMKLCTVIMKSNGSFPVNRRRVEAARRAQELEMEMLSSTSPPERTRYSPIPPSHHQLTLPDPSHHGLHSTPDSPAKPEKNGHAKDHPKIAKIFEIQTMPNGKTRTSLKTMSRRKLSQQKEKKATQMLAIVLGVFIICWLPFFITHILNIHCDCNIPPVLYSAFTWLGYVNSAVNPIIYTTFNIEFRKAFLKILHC
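Antagonism is scored as inhibition of an EC80 dopamine-evoked calcium signal in a force-coupled, tetracycline-inducible HEK293 T-REx D2 line, with compound present 180 s before agonist.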
D2 ag-1: D2 dopamine receptor (human) agonism; P14416; activation, % at 2 µM; 0.53% of 340,000 active; HEK293 T-REx D2 cells, calcium flux agonist mode;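 active = activation over 3 SD above normal in the single-dose calcium agonist read, cut at about 30% in these data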
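In this primary screen, compounds producing a positive calcium signal within 180 s of addition to tetracycline-induced, force-coupled HEK293 Trex D2 cells are flagged; cells are dye-loaded with a no-wash calcium kit beforehand.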
D2 PAM-1: positive allosteric modulators of human D2 dopamine receptor. P14416. DiscoveRx D2 beta-arrestin cells, luminescence, 90 min; 100% = 57 uM dopamine signal. potentiation, % (test concentration not listed). 0.23% of 360,000 active. AID 624464; in the data active = potentiation above about 50%; inconclusive = mostly about 30% to 49%
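PathHunter D2 cells, attached overnight at 37 deg C, received compound in DMSO plus dopamine at EC20 (50 nM final) for 90 min at 37 deg C. Beta-arrestin recruitment was read as luminescence after 1 h with detection reagent at ambient temperature.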
D2 ag-2: human D2 receptor agonism in beta-arrestin assay; P14416; 0.084% of 360,000 active; activation, % (test concentration not listed); DiscoveRx PathHunter D2 beta-arrestin, luminescence, 90 min; 100% = 57 uM dopamine signal; in the data active = activation above about 40%; inconclusive = between about 15% and that limit
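DiscoveRx PathHunter D2 beta-arrestin cells (2,100/well) attached overnight, then compound-stimulated 90 min at 37 C in HBSS/10 mM HEPES/0.1% Tween-20 buffer; beta-galactosidase complementation read by luminescence after 1 h at ambient temperature. Dopamine 57 uM final (EC100) as control.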
D2 PAM-2: positively modulates the human D2 dopamine receptor allosterically; P14416; HEK293 T-REx D2, calcium flux, EC20 dopamine potentiation; potentiation, % at 10 µM; 0.34% of 340,000 active;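 active = potentiation over 3 SD above the plate norm, cut at about 30% in these data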
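Cells plated with tetracycline inducer and held overnight at 30 C; calcium dye loaded 30–90 min at room temperature; baseline taken, compound added and read 180 s; EC20 dopamine then added and read 180 s.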
A number is an active result; 0 = inactive; ? = inconclusive; - = not tested or not shown. A selection: hits, their analogues and other compounds. The true share with any hit is near 2.4%.

SMILES	D2 antag	D2 ag-1	D2 PAM-1	D2 ag-2	D2 PAM-2
Oc1ccc(-c2nccc(-c3ccc(Cl)cc3)n2)cc1	0	0	0	0	0
Cc1nc(C(=O)NCC(=O)c2ccccc2)c(C(F)(F)F)o1	32	0	0	0	0
CCOC(=O)c1c(NC(=O)c2nc(S(C)(=O)=O)ncc2Cl)sc(C(C)=O)c1C	-	0	-	-	0
O=C(Nc1ccc(N2CCN(c3ccc(F)cc3)CC2)c(C(=O)O)c1)c1cccs1	-	0	-	-	0
O=c1[nH]cnc2c1ncn2[C@@H]1C[C@@H](O)[C@H](CO)O1	38	0	0	0	0
CCOC(=O)C1CCN(C(=O)Cn2ncc3c4ccccc4n(Cc4ccc(F)cc4)c3c2=O)CC1	-	0	-	-	0
COc1ccc(NC(=O)c2cc3c(=O)n(Cc4cccs4)ccc3nc2C)c(OC)c1	-	0	-	-	0
CC(C)(C)c1ccc(C(=O)NCCCNC(=O)c2ccco2)cc1	0	0	0	0	0
COc1ccccc1/C=C/c1nc(C#N)c(NCc2ccccc2)o1	-	-	-	-	0
O=C(CSc1nnc2[nH]c(=O)cc(-c3ccccc3)n12)Nc1ccc(OC(F)(F)F)cc1	-	0	-	-	0
Cc1ccc2nc(SCC(=O)NCC3CCCO3)c(C#N)cc2c1 (stereo not given)	41	0	0	0	0
CCc1nnc(NC(=O)CN2C(=O)/C(=C/c3cc(OC)c(OC)c(OC)c3)SC2=S)s1	0	0	0	0	30.8
CCCCC1(C)OC(=O)C(=Cc2ccc(-c3ccc(Cl)c(C(=O)O)c3)o2)C(=O)O1 (stereo not given)	42	0	0	0	0
Cc1ccc(C(=O)O/N=C2\CCSc3ccc(C)cc32)cc1	0	0	0	0	0
Cc1ccccc1C(=O)NNC(=O)c1ccoc1C	-	-	0	0	-
CCOc1ccccc1NC(=O)Cn1ncc2c(=O)oc3ccc(C)cc3c21	-	0	-	-	0
Cc1cc(C)cc(NC(=O)C2CC3CCC2C3)c1 (stereo not given)	56	0	0	0	0
O=C(Nc1nccs1)c1cccc(N2C(=O)c3cccc4c([N+](=O)[O-])ccc(c34)C2=O)c1	0	0	75	0	0
Brc1ccc(C2Nc3cccc4cccc(c34)N2)o1	0	0	61	0	0
COc1ccc(-c2nnc(SCC(=O)Nc3cc(OC)ccc3OC)nc2-c2ccc(OC)cc2)cc1	-	0	-	-	0
OCCN(CCO)c1nc(N2CCCCC2)c2nc(N(CCO)CCO)nc(N3CCCCC3)c2n1	0	42	0	0	0
CC1CCN(C(=O)c2cc(-c3ccc4c(c3)OCO4)on2)CC1	0	0	0	0	36.2
O=S(=O)(NCCc1cn2ccccc2n1)c1ccc(-c2ccccc2)cc1	0	0	0	0	0
COc1ccc(-n2c(SCC(=O)Nc3cc(C)on3)nc3c(c2=O)SCC3)cc1	0	0	0	0	0
COc1cccc(C2=NS(=O)(=O)N(C)C(C(=O)Nc3ccccc3SC)=C2)c1	-	0	-	-	0
SMILES	D2 antag	D2 ag-1	D2 PAM-1	D2 ag-2	D2 PAM-2
Cc1ccc(OCC(=O)N(Cc2ccc(N(C)C)cc2)CC2CCCO2)cc1C (stereo not given)	-	0	-	-	0
O=C(NCc1ccc(F)cc1)c1ccc2c(c1)nc1n2CCCCC1	-	0	-	-	0
CCCc1nnc(-c2cc(OC)c(OC)c(OC)c2)o1	30	0	0	0	0
CS(=O)(=O)Nc1nc2n(n1)C(c1ccccc1)C=C(c1ccc(Br)cc1)N2 (stereo not given)	0	0	75	?	0
Cn1c(C(=O)N2CCC(C(=O)N3CCN(Cc4ccc5c(c4)OCO5)CC3)CC2)cc2sccc21	0	0	0	0	0
CN1C(=O)CSc2ccc(NC(=O)NCc3ccccc3)cc21	30.2	0	0	0	0
Fc1c(F)c(F)c(N/N=C/c2c[nH]c3ccccc23)c(F)c1F	0	0	60	?	0
CC(Sc1nc2ccccc2c(=O)n1CCc1ccc(S(N)(=O)=O)cc1)C(=O)NC(N)=O (stereo not given)	0	0	0	0	40
CN(CCOc1ccccc1)CC(=O)Nc1ccc(Br)cc1F	53	0	0	0	0
Cc1ccc(OCC(O)CN2CCN(CC(O)COc3ccc(C)cc3)CC2)cc1 (stereo not given)	0	0	0	0	0
COc1ccccc1N1CCN(C(=O)c2cc(-c3ccc(C)c(F)c3)on2)CC1	-	0	-	-	0

Source: PubChem BioAssay
